Assay outcomes as filed in PubChem BioAssay.
Hits are enriched below; roughly 1.2% of the tested compounds scored in any of these assays.
BH1578 lux ind – inducers of Vibrio cholerae quorum light production without autoinducers; V. cholerae BH1578 lux reporter, luminescence, 6 h; activation, % at 18.7 µM; 350,000 tested, 0.16% active; AID 588436; in the data active = activation mostly above about 9.7%, no sharp cut-off; inconclusive = no clear call, values can overlap the other calls; inactive = mostly below about 3.7%
Sa RN4220 lethal – kills Staphylococcus aureus RN4220 | S. aureus RN4220 growth, OD600, 16 h | inhibition, % (test concentration not listed) | 330,000 tested, 0.33% active | AID 1259311; in the data active = inhibition above about 85%;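 note: plate controls were untreated cells for no effect and reference antibiotic for full effect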
Sa ugtP lethal – kills S. aureus RN4220 lacking UgtP. S. aureus RN4220 ugtP deletion, OD600 growth, 16 h. growth inhibition, % (test concentration not listed). 330,000 tested, 0.54% active. AID 1259309; in the data active = growth inhibition above about 68%;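 note: plate controls were untreated wells for no effect and antibiotic for full effect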
Mtb betalactam – beta-lactam sensitization of Mtb H37Rv | AID 434955 | M. tuberculosis H37Rv growth with meropenem, percent inhibition | 330,000 tested, 0.27% active | inhibition, % at 25 µM; call rule not given here;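 note: growth measured after seven days incubation then overnight dye step; 0% = bacteria only wells and 100% = bacteria with antibiotic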
PfHsp40 yeast – restores yeast growth despite PfHsp40 toxicity | S. cerevisiae expressing PfHsp40, growth rescue, ATP luminescence | growth rescue, % at 12.5 µM | 340,000 tested, 0.68% active | AID 504582; in the data active = growth rescue above about 28%, passing the limit was not always enough; inconclusive = no clear call, values can overlap the other calls;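 note: yeast W303a lacking pdr1 and pdr3 grown in galactose medium; growth measured after three days at 30 °C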
* marks the source's active call; other numbers are inactive results; i = inactive; u = inconclusive; x = not tested or not shown; + = active, no number.

SMILES	BH1578 lux ind	Sa RN4220 lethal	Sa ugtP lethal	Mtb betalactam	PfHsp40 yeast
COC(=O)c1ccc(-c2ccco2)n1Cc1ccccc1Cl	0	-1	85*	-1	1
CC(C)(C)n1nc(-c2ccc(F)cc2)c2c(N)ncnc21	x	3	33	-7	454*
O=C(c1ccccc1F)N1CCN(c2cccc(C(F)(F)F)c2)CC1	1	2	6	-9	121*
CCOC(=O)/C(=C/c1ccc(OC(=O)c2ccccc2)cc1)C(C)=O	0	6	6	0	312*
Cc1cccc(CCN2C(N(C)C)=NCC2Cc2ccccc2)c1 (stereo unspecified)	x	2	-16	x	x
Fc1ccc(CON=CC2=C(Cl)c3ccccc3CC2)cc1	x	10	99*	x	x
CCc1cccc(NC(=O)c2cnn(-c3ccccc3)c2C)c1	i	2	-2	5	38*
CN1CCCN=C1COC(=O)C(O)(c1ccccc1)C1CCCCC1 (stereo unspecified)	29*	x	x	1	0
Oc1c(Br)cc(C=Nc2ccc3nc(-c4ccccc4)[nH]c3c2)c(O)c1Br	x	x	x	11	0
O=C(O)CN1CCNCC1	x	7	-1	x	x
NC(=O)C1=C(c2ccccc2)c2ccccc2C1=O	43*	81	64	x	-1
O=C(/C=C/c1ccco1)Nc1ccccc1N1CCCC1	i	6	10	96	2
COC(=O)/C=C1\S/C(=N/NC(=O)c2ccccc2)NC1=O	0	1	-2	2	0
COc1cccc(NC(=O)c2cnn(-c3ccccc3)c2C)c1	i	1	4	-1	1
Cc1cccc(N2CCN(C(=O)C3COc4ccccc4O3)CC2)c1C (stereo unspecified)	i	-1	2	6	206*
Cc1[nH]nc(SCC(=O)N2CCCCC2)c1[N+](=O)[O-]	i	4	-2	6	1
CC/C(=N/NC(=O)c1ccccc1O)c1c(C)[nH]n(-c2ccccc2)c1=O	i	x	x	22	399*
Nc1nc(-c2ccccc2)c(N=Nc2cccc3ccccc23)s1	0	99*	97*	40	0
O=C1OCC2CCCN2C(=O)C(CC(=O)N(CCO)Cc2ccccc2)CC=CCC1Cc1ccc(F)cc1 (stereo unspecified)	x	2	-3	x	x
Cc1ccsc1C(=CCCN1CCCC(C(=O)O)C1)c1sccc1C (stereo unspecified)	x	9	5	x	x
O=[N+]([O-])c1cccnc1S(=O)(=O)c1ccccc1	0	x	x	100	104*
COc1ccc(N=Cc2cc(Cc3ccccc3Cl)cc([N+](=O)[O-])c2O)cc1OC	1	-3	-3	14	u
CC(=O)Nc1ccc(NC(=S)NC(=O)/C=C/c2ccco2)cc1	i	4	86*	10	1
O=c1cc(-c2ccccc2)[nH]n1-c1nc2ccccc2s1	i	80	91*	4	-1
CCCCCCSc1ccc(-c2nc3ccccn3c2NCCCC)cc1	-1	3	15	100	324*
SMILES	BH1578 lux ind	Sa RN4220 lethal	Sa ugtP lethal	Mtb betalactam	PfHsp40 yeast
O=C(CCl)N1c2ccccc2Oc2ccc3ccccc3c21	-8	90*	99*	x	0
CC(C)NC(=O)CSc1nc(-c2ccccc2)cs1	0	4	8	x	0
O=C(CC(=O)Nc1ccccc1C(=O)O)NNC(=O)Cc1ccccc1	-2	4	12	-3	1
CC(C(=O)Nc1ccc2ccccc2c1)C1C[C@@]1(C)C(NC(=O)OCc1ccccc1)c1ccccc1 (stereo partly specified)	x	-6	-2	x	x
FC(F)(F)Sc1ccc(NC(=S)NCc2ccccc2)cc1	i	52	53	3	148*
NCCCCC1CNC(=S)N1CCc1cc(C(F)(F)F)cc(C(F)(F)F)c1 (stereo unspecified)	x	4	0	x	x
COc1ccc(-n2sc3c(c2=S)-c2cc(OC)ccc2NC3(C)C)cc1	1	-5	84*	-1	1
O=C1NCCCC1=NNc1ccc(Br)cc1	x	6	0	x	x
O=C(O)CCc1ccc(-c2ccccc2)n1-c1cccc(C(=O)O)c1	-1	2	1	-5	16
COc1ccccc1-c1cn[nH]c1-c1ccc(OCc2ccccc2)cc1O	0	x	x	71	214*
CCOC(=O)C1C2COc3ccccc3C2N2C(=O)CN(Cc3ccc(C)cc3)C(=O)[C@@]12C (stereo partly specified)	x	7	4	x	x
COc1cccc(CSc2nnc(-c3ccncc3)n2N)c1	i	7	7	u	45*
CCOC(=O)CC1C(=O)NCCN1C(=O)c1ccc(F)cc1F (stereo unspecified)	i	2	-3	-4	-1
COc1ccccc1C(=O)Nc1ccc(C)cc1C(=O)c1ccccc1	0	-3	93*	82	1
COc1cccc(NCc2cc(=O)oc3cc(C)c(O)cc23)c1	0	97*	100*	-2	x
COc1ccc(C=NNC(=O)c2ccccc2O)cc1CSc1ccccn1	x	11	8	x	x
COC(=O)c1ccc(-c2ccco2)n1Cc1nc(-c2ccc(OC)c(OC)c2)oc1C	i	-12	12	-9	2
CCOc1ccc(-c2ccc(/C=C3/C(=N)N4C(C)=CSC4=NC3=O)o2)c([N+](=O)[O-])c1	2	11	100*	8	-2
CCC(=O)N1CC2(CC(c3cccc([N+](=O)[O-])c3)=NO2)CC1C(=O)NCC(N)=O (stereo unspecified)	x	8	-1	x	x
Cn1c(=O)c(C(=O)NNC(=O)c2ccc(Br)cc2)c(O)c2ccccc21	0	98*	100*	100	u
CCOc1ccc2cc(S(=O)(=O)N3CCOCC3)ccc2c1	74*	1	4	4	0
CC(C)c1cc(C(=O)NN=Cc2c[nH]c3ccccc23)n[nH]1	x	4	10	x	x
CC(C)(O)C1Cc2c(ccc3ccc(=O)oc23)O1 (stereo unspecified)	x	5	1	x	x
CCc1nc2scc(-c3ccccc3)c2c(=O)n1N	1	1	4	-3	-1
CCN1/C(=C/C(C)=C/c2sc3ccccc3[n+]2CC)Sc2ccccc21	0	100*	99*	99	1
CCCc1ccc(Oc2cc(N3CCOCC3)nc(-c3ccccc3)n2)cc1	1	-12	89*	u	1
Cc1ccc(NC(=O)CN(C)C(=O)c2cccnc2Nc2cccc(C(F)(F)F)c2)cc1	i	32	12	100	567*
CC(C)C1COCCS(=O)(=O)N1Cc1ccccc1F (stereo unspecified)	x	8	0	x	x
C#CCOCCOCCOCCNc1nc(N2CCN(C(=O)CCCCCCCCCCNC(=O)Cn3cc(CCCCCN)nn3)CC2)nc(N2CCN(C(=O)CCCCCCCCCCNC(=O)C(CCC(=O)O)n3cc(CCCCCN)nn3)CC2)n1 (stereo unspecified)	x	6	7	x	x
O=C(Nc1ccc(OCC(F)(F)C(F)F)c(C(F)(F)F)c1)c1ccccc1O	0	112*	100*	26	-1
